From the supplement of paper PMC9262897, “Low-cost anti-mycobacterial drug discovery using engineered E. coli” (Nature Communications, 2022)
Structures can show the parent of a compound that is named as a salt. ± gives the standard deviation of the averaged measurements.

System: E. coli TESEC Mtb Alr
Assay: growth (OD600 after 10 h); higher = more growth (less inhibition)
Conditions: compound 0.1 mM
Description: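 TESEC Mtb Alr E. coli, or the Alr+ wild-type control, in 384-well plates with Prestwick library compounds at 0.1 mM and 1% DMSO, across arabinose induction levels of 1E3 to 1E7 nM. Growth is read as OD600 after 10 h at 37 °C in triplicate biological replicates.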

[1] = arabinose 1000 nM, raw OD600 reference: median of DMSO wells 0.294, cell-free background 0.041
[2] = arabinose 10000 nM, raw OD600 reference: median of DMSO wells 0.264, cell-free background 0.041
[3] = arabinose 100000 nM, raw OD600 reference: median of DMSO wells 0.201, cell-free background 0.041
[4] = arabinose 1000000 nM, raw OD600 reference: median of DMSO wells 0.193, cell-free background 0.041
[5] = arabinose 10000000 nM, raw OD600 reference: median of DMSO wells 0.146, cell-free background 0.041

SMILES | growth [1] | growth [2] | growth [3] | growth [4] | growth [5]
CC(C)(S)C(N)C(=O)O (racemic) [D,L-Penicillamine] | 0.307 ± 0.016 | 0.2563 ± 0.0018 | 0.187 ± 0.021 | 0.187 ± 0.0061 | 0.146 ± 0.0078
N=C(N)NC(=O)Cc1c(Cl)cccc1Cl [Guanfacine hydrochloride] | 0.287 ± 0.0063 | 0.26 ± 0.0052 | 0.236 ± 0.018 | 0.143 ± 0.0065 | 0.165 ± 0.0022
COc1cc(C(=O)N2CCOCC2)cc(OC)c1OC [Trimetozine] | 0.313 ± 0.014 | 0.2694 ± 0.0015 | 0.22 ± 0.0037 | 0.203 ± 0.023 | 0.14 ± 0.0052
c1ccc2[nH]c(-c3cscn3)nc2c1 [Tiabendazole] | 0.275 ± 0.0031 | 0.253 ± 0.011 | 0.203 ± 0.021 | 0.188 ± 0.0046 | 0.15 ± 0.011
COC(=O)Nc1nc2cc([S+]([O-])c3ccccc3)ccc2[nH]1 (stereo not given) [Oxfendazol] | 0.304 ± 0.014 | 0.2674 ± 0.00072 | 0.195 ± 0.024 | 0.165 ± 0.0037 | 0.1348 ± 0.00046
Cc1ncc([N+](=O)[O-])n1CC(C)O (stereo not given) [Secnidazole] | 0.304 ± 0.012 | 0.272 ± 0.015 | 0.201 ± 0.0071 | 0.188 ± 0.0085 | 0.137 ± 0.0015
Cc1c(O)c(=O)n(-c2ccccc2)n1C [Antipyrine, 4-hydroxy] | 0.289 ± 0.012 | 0.252 ± 0.0096 | 0.211 ± 0.0099 | 0.182 ± 0.004 | 0.154 ± 0.0051
O=C(O)[C@H]1/C(=C/CO)O[C@@H]2CC(=O)N21 [Clavulanate potassium salt] | 0.0502 ± 0.0035 | 0.0477 ± 0.0036 | 0.0582 ± 0.0016 | 0.195 ± 0.0057 | 0.0991 ± 0.0015
